Only some compounds are listed: those with a hit (about 1.8% of all), similar ones and a draw of the others.
Beta cell apopt = beta cell apoptosis inhibition. INS-1E cytokine-induced death, ATP luminescence, 48 h; percent of positive-control rescue, neutral wells zero. protection from apoptosis, % (no concentration beside the values). 0.8% of 300,000 active. AID 435005;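 active = Every replicate reaches about 75%, or at least half do and their mean reaches it too, limit read from the data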;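 also: 0% = cytokine-treated negative control wells and 100% = positive control rescue; higher means more ATP so stronger rescue from cytokine killing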
Gli-Sufu antag = blocks Gli-Sufu signaling in a luciferase reporter | 0.74% of 340,000 active | Sufu-KO-LIGHT fibroblasts, Gli luciferase reporter luminescence | inhibition, % at 5 µM;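 active = inhibition above about 55%, limit read from the data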;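 also: 0% = DMSO-treated cells and 100% = wells with medium but no cells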
697 NFkB inh = inhibitors of the PMA/ionomycin-induced NF-kB reporter in 697 B cells | 697 B-cell NF-kB luciferase reporter, 16 h | inhibition, % at 4 µM | 0.33% of 330,000 active | AID 435022; in the data active = inhibition above about 35%
Jurkat NFkB inh = inhibitors of the PMA/ionomycin-induced NF-kB reporter in Jurkat cells; PMA/ionomycin-induced NF-kB luciferase reporter, luminescence; inhibition, % at 4 µM; 0.53% of 330,000 active; AID 435003; in the data active = inhibition above about 50%
* hit, by the source's call; / = no result given.

SMILES	Beta cell apopt	Gli-Sufu antag	697 NFkB inh	Jurkat NFkB inh
COc1ccc(CC(=O)C2C(=O)N(C)c3ccccc32)cc1OC (stereo not given)	/	-12	/	/
c1ccc2c(c1)[IH]c1ccccc1-2	/	86*	/	/
COC(=O)C12OCC34C(CC5C(C)=C(O)C(=O)CC5(C)C3C(O)C1O)OC(=O)C(OC(=O)/C=C(\C)C(C)C)C24 (stereo not given)	/	88*	/	/
CC1=CC2OC3CC4OC(=O)C=CC=CC(C(C)O)OCC(O)C(C)CC(=O)OCC2(CC1O)C4(C)C31CO1 (stereo not given)	/	90*	/	/
CCCc1nc2ccc(Br)cc2c(=O)n1-c1ccc([N+](=O)[O-])c(C(F)(F)F)c1	99*	44	-26	-6
CC(=O)OC1C(O)C(C)OC(OC2C(OC(=O)C3CCC4C(C3)OC3(CC(OC(=O)/C=C/c5ccccc5)C(C)CO3)C43CO3)OC(C)C(O)C2OC(C)=O)C1O (stereo not given)	/	90*	/	/
O=c1c2ccccc2nc(-c2cccs2)n1-c1ccccc1	0	11	-7	-1
COc1ccc(-[n+]2c(-c3ccccc3)cc(-c3ccccc3)cc2-c2ccccc2)cc1	111*	83*	17	45
COC(=O)c1c(C)n(Cc2ccccc2)c2ccc(O)cc12	/	-27	3	2
Oc1ccc(-[n+]2c(-c3ccccc3)cc(-c3ccccc3)cc2-c2ccccc2)cc1	123*	43	-39	18
CC(O)C1C=CC=CC(=O)OC2CC3OC4C5OC5(C)CCC4(COC(=O)C4OC4(C)C(O)CO1)C2(C)C31CO1 (stereo not given)	/	86*	/	/
CCOC(=O)c1nc2ccccc2c(=O)n1-c1cccc(C)c1	-2	7	2	7
Cn1c(O)c(/C=C2\N=c3ccccc3=C2CCNC(=S)NC2CC2)c(=O)n(C)c1=O	/	10	10	4
COc1ccccc1CCNC1C2CC3CC(C2)CC1C3 (stereo not given)	5	14	3	11
N#CC(C#N)=NNc1ccc(-n2ccc(C(F)(F)F)n2)cc1	102*	76*	0	10
c1ccc2c(c1)-c1cccc3cccc-2c13	2	3	12	-1
CCn1nc(/C=C/c2ccccc2)nc2c(=O)n(C)c(=O)nc1-2	/	91*	-102	37
O=[N+]([O-])c1ccccc1-c1cc(-c2ccccc2)cc(-c2ccccc2)[n+]1Cc1ccccc1Cl	134*	38	-7	-5
CC(=O)OC1C(=O)OCC23CCC4(C)OC4C2OC2CC(OC(=O)C=CC=CC(=O)OCCC1C)C3(C)C21CO1 (stereo not given)	/	89*	/	/
CN(C)c1ccc(/C=C/c2cc[n+](C)c3ccccc23)cc1	/	87*	/	/
CCCN1CCC(NC2CCC(O)CC2)CC1 (stereo not given)	-5	-12	-8	-20
CCCNS(=O)(=O)c1ccc(OCC(=O)N2CCN(C)CC2)cc1	-7	-21	-5	-7
CCC(C)N1C(=O)NC(=O)C2(Cc3c(ccc4ccccc34)N(C)C2)C1=O (stereo not given)	-2	2	1	-5
CCC1C=CC=CC[C@H](C)[C@@H](O)[C@](C)(O)C(=O)[C@@H](C)[C@H](O)[C@@H](C)C(=O)[C@H](C)[C@@H](O)[C@H](C)C=CC(=O)OC2[C@@H](C)C(CC1)OC1(CC[C@@H](C)C(C[C@H](C)O)O1)[C@@H]2C (stereo not given in full)	104*	/	-137	30
O=[N+]([O-])c1ccc(N2CCNCC2)cc1Sc1ccccn1	-4	26	9	-2
SMILES	Beta cell apopt	Gli-Sufu antag	697 NFkB inh	Jurkat NFkB inh
COC(=O)C1=C(c2ccc3ccccc3c2)C[C@@H]2CC[C@H]1N2C(=O)NC1Cc2ccccc2C1	-8	5	2	1
O=[N+]([O-])c1ccc(-[n+]2c(-c3ccccc3)cc(-c3ccccc3)cc2-c2ccccc2)cc1	/	7	5	-4
NC(N)=N/N=C/c1cn(-c2ccccc2)nc1-c1cccs1	105*	7	7	26
COc1ccc(CC2NCC(O)C2OC(C)=O)cc1 (stereo not given)	/	86*	/	/
Cc1cc(C)cc(OCCOc2cccc(C=C3C(=O)NC(=O)NC3=O)c2)c1	-7	-15	-40	-9
CCN(CC)C(=O)c1ccc(NC(=O)c2cccc(F)c2)cc1	-4	-40	-14	-11
COc1cccc(N=Cc2c(O)n(Cc3ccco3)c(=O)[nH]c2=O)c1	-9	1	18	5
COC(=O)c1nc(-c2ccc3c(n2)C(=O)C(N)=C(OC)C3=O)c(N)c(-c2ccc(OC)c(OC)c2O)c1C	111*	58*	-6	1
